Our source for the inhibition values is PubChem BioAssay AID2540 (Sanford-Burnham Center for Chemical Genomics, 2010).

The campaign covered roughly 330,000 compounds. About 4,100 (1.2%) were called active. The sample as a whole holds a higher share of actives than the screen did. Values without a mark were called inactive. No stated cut-off is given here; in the data, active means inhibition above about 50%; inactive means the rest.

Sequence of Sentrin-specific protease 8 (Homo sapiens) (Q96LD8 whole entry, looked up): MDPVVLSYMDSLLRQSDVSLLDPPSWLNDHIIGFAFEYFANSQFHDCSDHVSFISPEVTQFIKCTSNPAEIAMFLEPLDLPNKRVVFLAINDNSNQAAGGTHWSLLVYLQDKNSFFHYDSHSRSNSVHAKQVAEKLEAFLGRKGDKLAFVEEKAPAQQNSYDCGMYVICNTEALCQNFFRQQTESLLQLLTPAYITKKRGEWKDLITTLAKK

The test addresses Sentrin-specific protease 8 (Homo sapiens) (UniProt Q96LD8). Put plainly: blockers of human SENP8 peptidase activity – biochemical, luminescence, primary screen (AID 2540). As to conditions: purified SENP8, Z-RLRGG-aminoluciferin cleavage, at 10 µM, stronger effect = higher value.
As to `CC(C)CC(O)C1CCN(C(=O)CCc2nnc(-c3ccc4c(c3)OCO4)o2)CC1` (configuration not stated), the inhibition was -8.01%.
In the case of `CCCCSc1nnc(-c2ccc(C)cc2)o1`, the inhibition is 33.5%.
On to `O=S(=O)(NCC1CCCO1)c1cnc(Cl)c(Cl)c1` (configuration not stated), for which the inhibition is 3.51%.
In the case of `CCCCCc1ccc(-c2ccc(C(=O)O)cc2)nc1` it was 92.4% (active); in that of `c1ccc(CCc2nc(-c3ccncc3)no2)cc1`, -9.99%.
Turning to `CCCCN(C(=O)CCNC(=O)NC12CC3CC(CC(C3)C1)C2)c1c(N)n(CCCC)c(=O)[nH]c1=O`, the inhibition was -4.31%.
`CCCCn1c(N)c(N(CC(C)C)C(=O)C2CSC3(C)CCC(=O)N23)c(=O)[nH]c1=O` (configuration not stated): the inhibition is -4.36%.
As to `CCCc1cc(=O)[nH]c(SCc2ccc(C#N)cc2)n1`, the inhibition is 0.541%.
In the case of `Cc1ccc(CCCOC(=O)C[N+]2(C)CCCCC2)cc1` it was 7.71%; in that of `O=C(CCNC(=O)c1ccccc1Cl)NCc1ccco1`, -2.13%; in that of `O=C(N/N=C/c1ccc([N+](=O)[O-])cc1)C(=O)N1CCCC1`, -9.06%.
For `Cc1ccccc1SCC(=O)OCC(=O)N1CC(=O)Nc2ccccc21`, the inhibition was 4.24%.
Turning to `Cc1cc(/C=N/NC(N)=O)c(C)n1C1CCCCC1`, the inhibition is -15.2%.
Consider `Cc1ccc(-c2nc(-c3ccncc3)no2)c(C)c1`, for which the inhibition was 42.8%.
In the case of `N=c1oc2ccccc2cc1C(=O)NCc1ccccc1` it was -17.9%; in that of `Cc1ccc(/C(N)=N/OC(=O)COc2ccc(Cl)c(C)c2)cc1`, -7.2%; in that of `CCOc1ccc(NC(=O)C/C(C)=N/NC(=O)Cc2cccs2)cc1`, -7.21%.
On to `CN=C(NC#N)NCCSCc1nc[nH]c1C`, for which the inhibition was -4.47%.
`O=C(O)/C=C/c1ccc2c(c1)OCCO2`: the inhibition is 1.06%.
In the case of `Cc1cc(Nc2ccc(Br)cc2)nc2ccccc12`, the inhibition is -6.96%.
`O=c1oc2cc(O)ccc2cc1-c1ccc(F)cc1`: the inhibition was 95.4% (active).
For `O=C(CSc1ncnc2c1nnn2Cc1ccc(F)cc1)NC1CCCC1`, the inhibition was -8.4%.
With `CN(C)CCCN(C(=O)c1ccc(S(=O)(=O)N2CCCCCC2)cc1)c1nc2cc3c(cc2s1)OCCO3` the figure was 6.61%.
Regarding `COC(=O)C1=C(N)Oc2cc(C)[nH]c(=O)c2C1c1ccc(Cl)cc1` (configuration not stated), the inhibition is 3.38%.
`CCOc1ccccc1NC(=O)Cn1nnc(C(=O)NCc2cccs2)c1N`: the inhibition is 19.3%.
In the case of `Fc1ccc(COc2ccc(-c3nnco3)cc2)cc1` it was 52.5% (active); in that of `CC(C)C(=O)Nc1nnc(SCC(=O)N2C(C)CCCC2C)s1` (configuration not stated), -3.68%.
`COC(=O)C1=C(C(=O)OC)C2(OC1c1ccc(Br)cc1)C(=O)c1ccccc1C2=O` (configuration not stated): the inhibition is -0.809%.
In the case of `O=C(OCc1ccccc1F)c1ccc2c(c1)OCCO2` it was 80.2% (active).
With `COc1ccc(NC(=O)C2COc3ccccc3O2)cc1` (configuration not stated), the inhibition is -15.1%.
In the case of `CCOC(=O)c1sc(NC(=O)c2ccncc2)nc1C` it was 88.2% (active).
With `CCN1CCN(c2nc(Nc3cccc(F)c3)nc(N)c2[N+](=O)[O-])CC1` the figure was -4.79%.
As for `O=C(COC(=O)c1ccccn1)NNC(=O)c1ccc([N+](=O)[O-])cc1`, the inhibition was -16.2%.
For the molecule `CN1CCN(c2ccc(NC(=O)c3ccc4c(c3)OCCO4)cc2Cl)CC1`, the inhibition is 3.49%.
Regarding `C#Cc1ccc([C@@H]2C=C(C(=O)O)O[C@H](OCCCCO)C2)cc1`, the inhibition is -9.34%.
For `Nc1ccc(N=Nc2ccccc2Cl)c(N)n1`, the inhibition was 72.7% (active).
Take `C[C@@H](C(=O)Nc1ccc2ccccc2c1)[C@@H]1C[C@@]1(C)[C@@H](NC(=O)c1cccnc1)c1ccccc1`: the inhibition was 13.1%.
For `Clc1ccc(-c2cc(C3CCNCC3)[nH]n2)c(Cl)c1`, the inhibition is 0.621%.
With `N/C(=N\OC(=O)c1cc(-c2ccccc2)nc2ccccc12)c1ccncc1` the figure was -5.5%; with `O=C(CSC(=S)N1CCOCC1)c1ccccc1`, 59.3% (active); with `CC(C)Oc1ccc(Oc2ccc(C(F)(F)F)cn2)cc1`, -8.39%.
On to `CC1(C)CC(=O)C(C2c3ccccc3S(=O)(=O)c3ccccc32)C(=O)C1`, for which the inhibition was -0.512%.
Turning to `COc1ccc(C(=O)OCC(=O)Nc2ccc3[nH]c(=O)[nH]c3c2)c(OC)c1OC`, the inhibition was 2.13%.
On to `Cc1ccc2nc(-c3ccc(Br)cc3)cn2c1`, for which the inhibition is 74.4% (active).
Turning to `CCn1c(SCC(=O)NC2CC2)nnc1-c1ccccc1OC`, the inhibition was -9.1%.
For the molecule `Cn1c(Cn2nnc3ccccc32)nnc1SCC(=O)c1ccccc1F`, the inhibition is 0%.
In the case of `C[C@H](NC(=O)C1CCN(S(=O)(=O)c2ccccc2)CC1)C(=O)NCc1ccccc1` it was -3.77%.
`CC(CCc1ccc(O)cc1)NCc1ccc(Cl)cc1Cl` (configuration not stated): the inhibition was -5.92%.
Consider `CCC(=O)c1ccc(OCC(=O)OCC(=O)NC2CCCCCC2)cc1`, for which the inhibition was -0.587%.
With `COc1ccc(C2OCC3(CO2)SC(=O)NC3=O)cc1OC` (configuration not stated) the figure was -5.03%.
In the case of `O=C(/C=C/c1ccc2c(c1)OCCO2)c1ccc(O)cc1` it was 76.9% (active).
As for `CCOc1ccc(C(=O)CCN2CCOCC2)cc1`, the inhibition is -4.08%.
In the case of `COc1cc(C(=O)OC2CCOC2=O)c([N+](=O)[O-])cc1OC` (configuration not stated), the inhibition is -2.98%.
For `O=C(O)/C=C/C(=O)NNc1ccc([N+](=O)[O-])cc1`, the inhibition is 69.3% (active).
Take `c1c2c(cc3sc(N4CCCCC4)nc13)OCCO2`: the inhibition was 96.5% (active).
With `COc1ccc(C(=O)Nc2ccccc2C(=O)N2CCN(c3ccccc3)CC2)cc1` the figure was 0.756%.
In the case of `O=C(Nc1sc2c(c1C(=O)O)CCC2)c1ccccc1F` it was 86.7% (active); in that of `CN1CCN(C2Cc3ccc(Cl)cc3Sc3ccc(F)cc32)CC1` (configuration not stated), -10.9%.
In the case of `Cc1cccc(Nc2ccccc2C(=O)NCc2ccco2)c1C` it was -4.58%; in that of `Clc1ccc(-n2nnnc2CN2CCCCC2)cc1Cl`, -12%; in that of `Cc1cc(C(=O)CCl)c(C)n1CC1COc2ccccc2O1` (configuration not stated), -8.88%.
Regarding `CC(C)Cn1c(N)c(C(=O)NCc2cccs2)c2nc3ccccc3nc21`, the inhibition was 90% (active).
With `O=C(CN1CCN(c2ccc(Cl)cc2)CC1)NCc1cccs1` the figure was -8.2%; with `Cc1ccc(/C=N/NC(=S)Nc2cccc(S(=O)(=O)N(C)C)c2)o1`, 1.79%.
Take `COc1ccc(C(=O)Nc2nc(-c3ccc(S(=O)(=O)N4CCOCC4)cc3)cs2)cc1`: the inhibition was -0.876%.
Regarding `O=C(Nc1ccc(-c2csc(Nc3cccc(C(F)(F)F)c3)n2)cc1)c1cccc(C(F)(F)F)c1`, the inhibition was 2.09%.
As to `C#CCOCCOCCOCCNc1nc(N2CCN(C(=O)[C@H](CCCN=C(N)N)n3cc(C(N)[C@@H](C)CC)nn3)CC2)nc(N2CCN(C(=O)[C@H](CO)n3cc([C@@H](N)C(C)C)nn3)CC2)n1` (some centres not stated), the inhibition is 5.69%.
`C=CCn1c(C)cc(C2=NNC(=NCC)SC2)c1C`: the inhibition was 91.5% (active).
Regarding `CC(C)NC(=S)NN=C1CCCCCCCCCCC1`, the inhibition was -4.77%.
On to `COc1ccc(/C=C/c2noc(-c3ccccc3OC(C)=O)n2)cc1`, for which the inhibition was 88.3% (active).
On to `CC1CCC2(CC1)NC(=O)N(CC(=O)c1cccn1C)C2=O` (configuration not stated), for which the inhibition is -3.15%.
With `O=C(Nc1ccccc1F)c1ccc2c(c1)OCO2` the figure was 65.2% (active).
Turning to `O=S(=O)(Nc1ccc2nc(N3CCOCC3)sc2c1)c1ccccc1`, the inhibition is 9%.
As to `Cc1csc(SCC(=O)Nc2sccc2C#N)n1`, the inhibition was 92.7% (active).
For `O=C(NCCCN1CCCC1=O)C(=O)NCC1OCCN1S(=O)(=O)c1ccc(Br)cc1` (configuration not stated), the inhibition is -0.009%.
As for `CC(=O)Nc1ccccc1NC(=O)c1cc(C)cc(C)c1`, the inhibition is -8.13%.
With `O=C(NCCOc1cccnc1)c1ccc(OC2CCN(Cc3ccccn3)CC2)cc1` the figure was -5.27%.
As to `O=C(NCCO)C(=O)NCC(c1ccc2c(c1)OCO2)N1CCN(c2ccc(F)cc2)CC1` (configuration not stated), the inhibition is -0.025%.
Regarding `O=C(Nc1ccc(Cl)cn1)c1ccc2c(c1)OCCO2`, the inhibition was 75.8% (active).
In the case of `CCCCn1c(N)c(N(CC(C)C)C(=O)CN(C)S(=O)(=O)c2ccc(F)cc2)c(=O)[nH]c1=O` it was 2.26%.
With `COc1cccc(C(=O)NNC(=O)c2cccc(F)c2)c1` the figure was -1.03%.
With `CCOC(=O)CSc1nnc(-c2ccc([N+](=O)[O-])cc2)o1` the figure was 1.65%; with `CC(C)c1ccc(C(=O)OC2CCOC2=O)cc1` (configuration not stated), 2.09%.
As for `CCCn1c(C)cc(/C=C(\C#N)C(=O)OCC(=O)Nc2cc(OC)c(OC)c(OC)c2)c1C`, the inhibition is 1.35%.
With `COc1ccc(C(=O)Nc2ccc3nc(N4CCCCC4)cc(C)c3c2)cc1OC` the figure was 1.68%.
As for `O=c1[nH]n(-c2ccc([N+](=O)[O-])cc2)c(=O)c2ccccc12`, the inhibition was -5.71%.
As for `Cc1ccc(O)c(NC(=S)NC(=O)COc2ccc(Br)cc2)c1`, the inhibition is -5.01%.
For the molecule `COc1cccc(/C=N\Nc2nncc(-c3ccccc3)n2)c1`, the inhibition was -14.9%.
With `Clc1ccccc1SCc1nc2ccccc2[nH]1` the figure was 14.7%; with `C/C(=N\OCC(=O)Nc1ccc(Br)cc1)c1cccs1`, -8.52%.
On to `CCOc1ccc(-c2nnc(-c3ccco3)o2)cc1`, for which the inhibition was 73.3% (active).
In the case of `O=C(NCCOc1ccccc1F)Nc1ccc(Br)cc1` it was -3.32%; in that of `O=C(c1ccncc1)c1ccc([N+](=O)[O-])cc1`, -5.02%; in that of `O=[N+]([O-])c1cc(S(=O)(=O)NCCc2ccccn2)ccc1Cl`, -1.07%.
In the case of `CCC(C(=O)Nc1ncccn1)(C(F)(F)F)C(F)(F)F` it was 2.16%.
On to `O=C(Nc1cccc(NC(=O)c2cccc(F)c2)c1)c1ccccc1`, for which the inhibition is -15.3%.
For the molecule `O=C(COC(=O)/C=C/c1cn(-c2ccccc2)nc1-c1cccnc1)Nc1ccc(Cl)cc1Cl`, the inhibition was -4.08%.

A word on the inhibition: it is the relative decrease from the control value, in per cent.
